AmpC inh no detg = inhibitors of E. coli AmpC beta-lactamase without detergent; P00811; AmpC nitrocefin hydrolysis, absorbance 480 nm, 0.0001% Triton; Potency, µM (highest dose often 57.1 µM), without a hit: top-dose activity change, negative = inhibition, usual class: inhibitors; actives 0.52% (n = 330,000);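 also: plate controls were no compound for no effect and no enzyme for full effect; nearly all actives have a fitted effect of over 20% in size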
Target sequence (P00811 whole entry, looked up): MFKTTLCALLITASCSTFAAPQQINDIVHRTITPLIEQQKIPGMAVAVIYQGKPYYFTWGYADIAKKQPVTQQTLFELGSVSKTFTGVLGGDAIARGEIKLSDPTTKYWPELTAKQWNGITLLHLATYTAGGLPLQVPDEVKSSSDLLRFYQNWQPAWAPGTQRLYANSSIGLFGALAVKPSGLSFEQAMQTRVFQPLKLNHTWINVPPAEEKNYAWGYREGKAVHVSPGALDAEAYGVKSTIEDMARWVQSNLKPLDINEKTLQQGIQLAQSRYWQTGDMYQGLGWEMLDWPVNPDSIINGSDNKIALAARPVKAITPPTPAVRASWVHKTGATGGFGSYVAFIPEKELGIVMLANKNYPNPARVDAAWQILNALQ
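AmpC (5.3 nM in the dispensed reagent) in 20 mM phosphate pH 7.0 with 0.01% (detergent screen) or 0.0001% Triton X-100 was preincubated with compounds for 15 min at room temperature. Nitrocefin was then added from an 800 uM solution, and hydrolysis was followed at 480 nm.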
Pf growth 96h = inhibits malaria parasite growth, 96 h | Potency, µM (highest dose often 28.7 µM), for inactives: at the highest dose activity change, negative = inhibition, usual class: inhibitors | actives 6.9% (n = 320,000) | P. falciparum luciferase reporter growth, 96 h | AID 504834; also: % is scaled to controls: 0 for no effect and ±100 for the full control effect
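96 h incubation, 37 C, 5% CO2, of luciferase-reporter P. falciparum-infected RBCs (2% hematocrit, 0.05% parasitemia final) with test compounds; endpoint luminescence.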
SARS PLpro yeast = blocks SARS-CoV papain-like protease in a yeast assay; S. cerevisiae expressing SARS-CoV PLpro, growth rescue; actives 0.19% (n = 330,000); AID 485353; Potency, µM (doses to about 32.9 µM), inactives show top-dose activity, positive = growth rescue, actives largely listed as activators; calls by dose curve; also: 0% is about no effect; nearly all actives have a fitted effect of over 55% in size
Sm TGR inh = inhibitors of Schistosoma mansoni thioredoxin glutathione reductase | actives 3% (n = 360,000) | AID 485364 | Potency, µM (titrated, usually from 114 µM), inactives show at the top dose activity change, negative = inhibition, hits mostly inhibitors | purified TGR, DTNB reduction, TNB absorbance 405 nm; also: % is scaled to controls: 0 for no effect and ±100 for the full control effect; nearly all actives have a fitted effect of over 60% in size
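TGR 20 nM + NADPH 100 uM (dispensed conc.), cpd preinc 15 min RT; start with NADPH (500 uM addition) then DTNB (15 mM addition). Kinetic TNB absorbance, 405 nm filter. Four-parameter Hill fit across titration.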
AmpC inh detg = AmpC beta-lactamase inhibition with detergent present. AmpC hydrolysis of nitrocefin, absorbance 480 nm, 0.01% Triton. actives 0.041% (n = 370,000). P00811. Potency, µM (highest dose often 114 µM), inactives show at the top dose activity change, negative = inhibition, usual class: inhibitors;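 also: 0% = no-compound wells and -100% = no-enzyme wells; nearly all actives have a fitted effect of over 25% in size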
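20 mM phosphate pH 7.0 + 0.01% (detergent screen) or 0.0001% Triton X-100; 5.3 nM AmpC reagent; cpd preinc 15 min RT; nitrocefin (800 uM stock) to start; A480 q20 s × 4 min; Activity was normalised to no-enzyme and no-compound control wells.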
Pf growth 48h = inhibits P. falciparum growth in the first generation, 48 h; P. falciparum luciferase growth in erythrocytes, 48 h; Potency, µM (series often up to 28.7 µM), without a hit: top-dose activity change, negative = inhibition, hits mostly inhibitors; actives 5.9% (n = 310,000); AID 504832; also: % is scaled to controls: 0 for no effect and ±100 for the full control effect
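Growth was read as firefly luciferase luminescence after a 48 h, 37 C, 5% CO2 exposure of compounds to reporter-bearing P. falciparum cultures (0.1% parasitemia, 2% hematocrit final) in Albumax-supplemented RPMI 1640.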
Starred values were filed as active, the others as inactive; ? = inconclusive; . = no result given; [ ] = dose if it differs, or a comment. Only some compounds are listed: those with a hit (about 12% of all), similar ones and a draw of the others. Unless noted, calls follow the shape of the dose curve; as a rule, active = well fitted curve in the direction sought with a large enough effect; inconclusive = small, poorly fitted or top-dose-only effect, or another doubt; inactive = no such curve, though single readings can be large; an effect the other way counts as inactive or inconclusive. Potency is read from the fitted curve at half-maximal effect.

SMILES | AmpC inh no detg | Pf growth 96h | SARS PLpro yeast | Sm TGR inh | AmpC inh detg | Pf growth 48h
Cc1cc(=O)[nH]c(N/N=C2/CCCC/C2=C\c2ccccc2)n1 | -15.7% | ? | 6.1% | 22.4µM* | -0.4% | ?
Cc1nc2c(-c3ccccc3)c(C)nn2c(C)c1CCC(=O)N1CCN(c2ccccc2)CC1 | . | . | . | -6.2% | ? | .
COc1ccc(/C=N/N=C2\SC(CC(=O)O)C(=O)N2c2ccccc2)cc1 (centres undefined) | -22.9% | 1.65µM* | -14.9% | -2.8% | 2.8% | 9.8%
CCN1C(=O)[C@@H]2[C@@H](c3ccc(-c4ccc(F)cc4)cc3)N3CCCC[C@@]3(C(=O)OC)[C@@H]2C1=O | 64.5% | ? | 6.3% | ? | -2.4% | 10.4µM*
COc1ccc(OC)c(CCNC(=O)c2nc(-c3ccc(Cl)cc3)n3c2CCCCC3)c1 | . | . | . | 0.8% | 12.0% | .
O=C(Nc1ccc(S(=O)(=O)NC2=NCCCCC2)cc1)c1cccs1 | -27.5% | . | -4.7% | . | . | .
CC1(C)CC(=O)C=C(NNC(=O)C2CCCCC2)C1 | -14.9% | -10.6% | 19.0% | 0.0% | -3.4% | -3.5%
CCCc1c(C)c2cc(C)ccc2[nH]c1=O | -29.8% | 9.28µM* | -1.3% | 2.9% | -14.4% | 14.9%
O=C(CC1(O)C(=O)Nc2ccccc21)c1cccc(-n2cccc2)c1 (centres undefined) | -8.9%[2.29 µM] | 31.2% | 0.5% | -7.7% | -13.0% | 11.2%
CCOC(=O)c1cnc(-n2nc(C)cc2C)nc1NNc1cc(-c2ccccc2)nc(C)n1 | -0.2% | ? | -2.8% | -22.1% | -10.3% | ?
Cc1ccc(NCCC(=O)c2cccs2)cc1C | -34.5% | 20.0% | -1.1% | 0.0% | 0.3% | 75.4%
O=C(Nc1nnc(-c2ccco2)o1)c1ccc(S(=O)(=O)N2CCCC2)cc1 | -24.0% | ? | 4.0% | -3.8% | 6.7% | 11.7µM*
COc1ccc2c(c1)CCCC21NC(=O)N(CC(=O)NC(=O)NCc2ccccc2)C1=O (centres undefined) | 17.4% | -26.5% | 1.6% | 3.5% | -1.7% | -28.0%
CSc1nc(-c2ccco2)nn1C(=O)c1ccccc1 | -13.7% | 35.3% | -2.2% | 15.8µM* | 3.5% | ?
O=[N+]([O-])c1ccc2nc(NCCCO)nc(-c3ccccc3)c2c1 | 57.5% | 11.7µM* | 7.9% | -0.8% | 5.8% | ?
O=c1cc2oc3cc(O)c(O)cc3c(-c3ccccc3O)c-2cc1O | 15.8µM* | 3.7µM* | 5.5% | 8.91µM* | 1.1% | 4.15µM*
CCOC(=O)c1[nH]c(=O)c2ccccc2c1O | -7.7% | -0.8% | -13.9% | -8.6% | -10.1% | 32.8%
Cc1ccc(/C=C2/C(=O)c3ccc(C(=O)O)cc3C2=O)o1 | -12.7% | 8.28µM* | 0.8% | 5.01µM* | 2.4% | 28.1%
COCCC(=O)N1CCC(Oc2ccc(C(=O)NCCc3ccccn3)cc2)CC1 | -0.4% | 26.1% | 0.9% | -1.6% | ? | 0.0%
Cc1nn(CCO)c2ncc(C(=O)c3cc(Cl)ccc3O)cc12 | -0.4% | -26.2% | 0.1% | -23.2% | -4.5% | -5.1%
Nc1nc(CN2CCC(Cc3ccccc3)CC2)nc(Nc2ccccc2)n1 | 34.9% | 7.38µM* | -7.2% | 6.3% | 1.1% | .
Cc1cccc(C(=O)NC2CC3CCCC(C2)N3Cc2ccccc2)c1 (centres undefined) | -7.8% | ? | 0.0% | 4.7% | 2.8% | -21.0%
CC(Sc1ccccc1)C(=O)NN=C1CCCCCCC1 (centres undefined) | -23.1% | 10.4% | ? | -4.6% | 2.1% | 3.3%
Cc1c(Cl)c([N+](=O)[O-])nn1CC(=O)NC1CCCCC1 | -8.9% | ? | 2.9% | 5.3% | 5.0% | -1.6%
COc1ccc(OC)c(NC(=O)c2cc(-c3cc(C)c(C)cc3O)n[nH]2)c1 | ? | 1.85µM* | -2.7% | 5.7% | -5.8% | 2.62µM*
SMILES | AmpC inh no detg | Pf growth 96h | SARS PLpro yeast | Sm TGR inh | AmpC inh detg | Pf growth 48h
Cc1ccccc1NC(=O)C1CC(=O)N(Cc2ccccc2)C1 (centres undefined) | -27.2% | -27.0% | -1.4% | 3.0% | 9.0% | -20.3%
CC(C)Cc1cc(C(=O)N(C)C2CCCN(Cc3ccccc3F)C2)n(C)n1 (centres undefined) | 142.9% | 28.3% | 10.5% | -20.2% | -5.3% | -20.8%
CCN(CC)c1ccc(NS(=O)(=O)c2ccc(-c3coc(C)n3)cc2)c(C)c1 | . | . | . | ? | -7.2% | .
N#Cc1nc(-c2ccc(OCc3ccc(Cl)cc3)cc2)oc1NCCCn1ccnc1 | -12.2% | ? | -0.4% | 8.9% | -0.2% | 2.33µM*
CS(=O)(=O)N(CC(=O)Nc1ccccc1C(=O)N1CCOCC1)c1ccccc1 | -20.3% | 26.4% | 2.0% | 36.9% | -4.2% | 0.0%
c1coc(-c2nnc3sc(-c4cccs4)nn23)c1 | -32.9% | . | -11.4% | 17.8µM* | 4.6% | -6.3%
C=CCOC(=O)C1=C(C)NC(SCC(=O)NC(=O)OCC)=C(C#N)C1c1cccnc1 (centres undefined) | -3.9% | 3.6% | -0.7% | 39.8µM* | -3.9% | 10.4µM*
CCOc1cc(N2CCOCC2)c(OCC)cc1NC(=O)Cc1cccc(OC)c1 | 71.5% | ? | 11.2% | -9.0% | 1.7% | ?
O=C1OC(c2ccccc2)=NC12CC2c1ccc(Cl)cc1 (centres undefined) | -10.2% | 13.9% | -81.2% | 14.1µM* | 6.1% | 26.5%
Cc1ccccc1-c1nc(CS(=O)(=O)CC(=O)N2CCCCC2)c(C)o1 | 79.1% | 0.0% | 14.0% | 22.4µM* | 3.4% | 23.1%
CCOC(=O)c1c(CSc2ccsc2)n(C)c2cc(Br)c(O)c(CN(C)C)c12 | 24.6% | ? | 0.4% | -5.3% | -1.2% | ?
CCOc1c(C)cnc2c1c(=O)n(Cc1ccccc1F)c(=O)n2C | -5.2% | 2.9% | -26.2% | 4.7% | -9.0% | 10.5%
O=C(Nc1ccc2nc(-c3ccccc3)[nH]c2c1)c1ccco1 | -23.9% | -11.1% | -0.4% | 28.2µM* | 2.8% | ?
COc1ccc(OC)c(NC(=O)c2cc(-c3cc(C)cc(C)c3O)n[nH]2)c1 | -30.8% | 9.28µM* | -0.4% | 0.5% | -2.7% | .
COc1ccc(Oc2nc3c(C)cccn3c(=O)c2/C=C(\C#N)c2nc3ccccc3[nH]2)cc1 | . | . | . | -5.7% | 26.5% | .
CCCN(CCC)S(=O)(=O)c1ccc2c(c1)N(CC(=O)NCc1ccc(F)cc1Cl)C(=O)CS2 | . | . | . | -0.3% | 11.9% | .
CC(C)c1ccccc1OCC(=O)Nc1cc(S(=O)(=O)N2CCOCC2)ccc1N1CCCC1 | 127.6% | ? | . | -4.4% | ? | 5.22µM*

Bioassay records as filed in PubChem.
